The nature of assay [1]: Nuclear factor erythroid 2-related factor 2/antioxidant responsive element (Nrf2/ARE) small molecule agonists: luciferase reporter gene qHTS assay in human keratinocytes (AID 1919969). Note: nearly all actives have a fitted effect of over 35% in size. Note: potency is the fitted concentration of half-maximal effect. On the technique in general: In a reporter assay the amount or activity of a reporter protein is the signal.
Assay [2] deals with Gonadotropin-releasing hormone receptor (Homo sapiens) (UniProt P30968). Briefly: Human gonadotropin-releasing hormone receptor (GnRHR) small molecule agonists, calcium flux assay in GnRHR-HEK293 cells (AID 1920063). Note: nearly all actives have a fitted effect of over 35% in size. An outline of the steps:
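Compounds dissolved in DMSO are pin-transferred onto dye-loaded GnRHR-HEK293 cells, which were seeded 18 h before at 37 C/5% CO2. Calcium signal is read as fluorescence intensity at 1 s intervals for 3 min.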

Assay [3] deals with KiSS-1 receptor (Homo sapiens) (UniProt Q969F8). Briefly: Human kisspeptin (KISS1R) small molecule agonists, calcium flux assay in KISS1R-HEK293 cells (AID 1920064; active = well fitted activation curve with a large enough effect in the repeat runs). In short, it runs like this:
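Cell line: HEK293, stable human KISS1R. Dye loading 1 h at 37 C after 18 h culture. Read: kinetic fluorescence, 480/540 nm, 3 min at 1 s intervals.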
In general terms: Calcium flux is commonly read through the fluorescence of an indicator in the cells.

A short description of assay [4]: G protein-coupled receptor (GPCR) small molecule agonists, calcium flux assay: HEK293 wild type cell line counter screen (AID 1920065). In short, it runs like this:
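Tox21 10K compounds, 15 concentrations each in triplicate, pin-transferred in DMSO onto dye-loaded cells; kinetic read at 480/540 nm for 3 min, 1 s intervals.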

Assay [5] can be described thus: p53 small molecule agonists, cell-based qHTS assay with rat liver microsomes: qHTS cell viability counter screen (AID 1963580). Note: nearly all actives have a fitted effect of over 45% in size. An outline of the steps: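 After the beta-lactamase ratio was read, CellTiter-Glo was added to the same wells and luminescence measured at 30 min; cells had been treated 16 h at 37 C with compounds, rat liver microsomes and NADPH (0.5 mg/mL final each).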
On the technique in general: Quantitative high-throughput screening tests each substance at several concentrations.

Assay [6] can be described thus: p53 small molecule agonists, cell-based qHTS assay: qHTS cell viability counter screen (AID 1963581). Note: nearly all actives have a fitted effect of over 45% in size. Note: potency is the fitted concentration of half-maximal effect. An outline of the steps: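 ATP content measured by luminescence in HCT-116 p53RE-bla cells treated 16 h at 37 C, same wells as the reporter screen.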
Assay [7] deals with 5-hydroxytryptamine receptor 2A (Homo sapiens) (UniProt P28223). Briefly: 5-hydroxytryptamine receptor 2A (HTR2A) small molecule antagonists, cell-based qHTS assay (AID 1963586). Note: nearly all actives have a fitted effect of over 45% in size. An outline of the steps: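 CHO cells stably expressing human HTR2A were plated for 18 h at 37 C, then loaded with calcium dye for 1 h. Compounds were preincubated 5 min at room temperature before DOI (4 nM solution) was added. Kinetic fluorescence was read for 3 min.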

For assay [8] the target is unchanged. Briefly: 5-hydroxytryptamine receptor 2A (HTR2A) small molecule agonists, cell-based qHTS assay (AID 1963587). Note: nearly all actives have a fitted effect of over 30% in size. In short, it runs like this: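 CHO cells stably expressing human HTR2A, plated 18 h, loaded with calcium dye 1 h at 37 C. Agonist mode: compounds added and intracellular calcium fluorescence recorded kinetically for 2 min at 1 sec intervals.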
The target in assay [9] is Muscarinic acetylcholine receptor M1 (Homo sapiens) (UniProt P11229). Briefly: Cholinergic receptor muscarinic 1 (CHRM1) small molecule antagonists, cell-based qHTS assay (AID 1963588). Note: nearly all actives have a fitted effect of over 40% in size. In short, it runs like this:
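Compounds were tested at 15 concentrations in three independent runs. Dye-loaded CHRM1-CHO cells were exposed 5 min at room temperature before stimulation by acetylcholine added at 50nM. Intracellular calcium was read kinetically on FDSS for 3 min.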

For assay [10] the target is unchanged. Briefly: Cholinergic receptor muscarinic 1 (CHRM1) small molecule agonists, cell-based qHTS assay (AID 1963589). Note: nearly all actives have a fitted effect of over 35% in size. In short, it runs like this: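 Homogeneous fluorescence calcium flux, agonist mode. Human M1-expressing CHO cells; compound dosed at 15 concentrations, three independent runs; signal sampled every 1 sec.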
Assay [11] can be described thus: cAMP Responsive Elements (CRE) small molecule antagonists, cell-based qHTS assay (AID 1963591; active = well fitted inhibition curve with a large enough effect in the signal ratio in the repeat runs, not every such curve was filed as active; the % refers to the signal ratio; note: potency is the fitted concentration of half-maximal effect). In short, it runs like this:
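First, CRE-bla HEK293T cells settled 18 h at 37 C. Next, compound and 0.25 uM final NKH477 were applied for 3 h. Last, LiveBLAzer B/G substrate was loaded for 2 h at room temperature.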

Assay [12] has as its target Beta-2 adrenergic receptor (Homo sapiens) (UniProt P07550). Briefly: Adrenergic beta2 receptor (ADRB2) small molecule antagonists, cell-based qHTS assay (AID 1963592). Note: series mostly up to about 92 µM; nearly all actives have a fitted effect of over 50% in size. An outline of the steps:
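Assay format: CHO-ADRB2 cells, 18-20hr seeding at 37C/5% CO2, then compound plus 1nM isoproterenol agonist mix for 0.5hr RT. Homogeneous time-resolved fluorescence cAMP detection after 1hr, expressed as 665/615 nm ratio.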

Assay [13] has as its target D(2) dopamine receptor (Homo sapiens) (UniProt P14416). Briefly: Dopamine D2 receptor (DRD2) small molecule agonists, cell-based qHTS assay (AID 1963594). Note: nearly all actives have a fitted effect of over 35% in size. In short, it runs like this: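 HEK293 cells stably expressing human DRD2, pre-treated with PDE inhibitor Ro20-1724 (0.1 mM final) and compound 10 min at room temperature, then stimulated with NKH477 (200nM […]) for 30 min. cAMP read by HTRF (665/620 nm).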

For assay [14] the target is unchanged. Briefly: Dopamine D2 receptor (DRD2) small molecule antagonists, cell-based qHTS assay (AID 1963595; active = well fitted inhibition curve with a large enough effect in the signal ratio in the repeat runs, with a control signal flat; the % refers to the signal ratio; note: potency is the fitted concentration of half-maximal effect). An outline of the steps: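 Antagonist mode in DRD2-HEK293 cells: after compound addition with 0.1 mM Ro20-1724, cells received quinpirole (12 nM) and NKH477 (200 nM) for 30 min at room temperature; HTRF cAMP read after 1 h detection.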
A short description of assay [15]: p53 small molecule agonists, cell-based qHTS assay with rat liver microsomes (AID 1963578). Note: potency is the fitted concentration of half-maximal effect. An outline of the steps: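 Fluorescence from a beta-lactamase reporter under a p53 response element was measured after cells had been incubated 16 h at 37 C with test compound and rat liver microsomes plus NADPH (0.5 mg/mL final each).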
Assay [16] is described as follows: p53 small molecule agonists, cell-based qHTS assay with human liver microsomes: qHTS cell viability counter screen (AID 1963579). Note: nearly all actives have a fitted effect of over 45% in size. Note: potency is the fitted concentration of half-maximal effect. In short, it runs like this: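 Seed p53RE-bla cells at 4,000 per well; incubate 5 h at 37 C; add compound, human liver microsomes and NADPH; incubate 16 h at 37 C; add CellTiter-Glo; after 30 min at room temperature, read luminescence.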

Assay [17] in a line: p53 small molecule agonists, cell-based qHTS assay (AID 1963582; active = well fitted activation curve with a large enough effect in the signal ratio in the repeat runs, not every such curve was filed as active; the % refers to the signal ratio). In short, it runs like this:
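16 h compound exposure (37 C) of p53 response element–bla cells, preceded by 5 h recovery at 37 C/5% CO2; read-out via LiveBLAzer B/G FRET substrate, 2 h RT, fluorescence intensity.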

Assay [18] in a line: cAMP Responsive Elements (CRE) small molecule agonists, cell-based qHTS assay (AID 1963590). In short, it runs like this:
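HEK 293T cells stably bearing CRE-bla were plated at 2,000 cells per well and rested 18 h. Compounds, positive controls or DMSO were added for 3 h at 37 C. LiveBLAzer B/G substrate was then loaded for 2 h at room temperature.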

The nature of assay [19]: p53 small molecule agonists, cell-based qHTS assay with human liver microsomes (AID 1963577). An outline of the steps:
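Cells carrying a p53-responsive bla reporter were rested 5 h (37 C, 5% CO2) before compound transfer. Human liver microsomes plus NADPH, 0.5 mg/mL final apiece, supplied metabolism during the 16 h 37 C exposure.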

Among the data in PubChem BioAssay (Tox21) are Potency values, retold here.

Results filed as inconclusive are left out. The source made the active and inactive calls. Unless noted, calls come from the whole dose curve.

5-hydroxytryptamine receptor 2A (Homo sapiens), sequence (P28223 whole entry, looked up): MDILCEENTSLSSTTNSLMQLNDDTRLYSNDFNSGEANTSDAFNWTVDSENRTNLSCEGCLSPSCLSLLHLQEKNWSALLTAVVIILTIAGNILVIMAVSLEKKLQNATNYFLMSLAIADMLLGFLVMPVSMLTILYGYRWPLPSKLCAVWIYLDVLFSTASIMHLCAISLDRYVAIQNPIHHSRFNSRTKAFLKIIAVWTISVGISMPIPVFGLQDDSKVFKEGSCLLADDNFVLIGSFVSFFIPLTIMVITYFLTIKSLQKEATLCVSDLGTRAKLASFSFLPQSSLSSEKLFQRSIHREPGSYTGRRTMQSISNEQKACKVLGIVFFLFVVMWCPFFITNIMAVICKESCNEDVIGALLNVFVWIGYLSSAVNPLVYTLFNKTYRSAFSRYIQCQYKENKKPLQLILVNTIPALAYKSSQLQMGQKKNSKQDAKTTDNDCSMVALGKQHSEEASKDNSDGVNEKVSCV
KiSS-1 receptor (Homo sapiens), sequence (Q969F8 whole entry, looked up): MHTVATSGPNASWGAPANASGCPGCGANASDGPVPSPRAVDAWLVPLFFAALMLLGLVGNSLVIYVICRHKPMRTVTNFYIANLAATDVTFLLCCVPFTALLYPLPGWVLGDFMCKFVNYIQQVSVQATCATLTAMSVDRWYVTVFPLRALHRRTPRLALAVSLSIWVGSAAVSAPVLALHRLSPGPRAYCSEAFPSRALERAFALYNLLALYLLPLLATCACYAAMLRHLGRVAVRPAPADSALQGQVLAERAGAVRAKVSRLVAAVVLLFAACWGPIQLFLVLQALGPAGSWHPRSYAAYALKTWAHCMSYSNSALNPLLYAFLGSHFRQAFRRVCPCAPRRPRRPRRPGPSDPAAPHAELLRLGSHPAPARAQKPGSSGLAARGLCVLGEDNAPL
D(2) dopamine receptor (Homo sapiens), sequence (P14416 whole entry, looked up): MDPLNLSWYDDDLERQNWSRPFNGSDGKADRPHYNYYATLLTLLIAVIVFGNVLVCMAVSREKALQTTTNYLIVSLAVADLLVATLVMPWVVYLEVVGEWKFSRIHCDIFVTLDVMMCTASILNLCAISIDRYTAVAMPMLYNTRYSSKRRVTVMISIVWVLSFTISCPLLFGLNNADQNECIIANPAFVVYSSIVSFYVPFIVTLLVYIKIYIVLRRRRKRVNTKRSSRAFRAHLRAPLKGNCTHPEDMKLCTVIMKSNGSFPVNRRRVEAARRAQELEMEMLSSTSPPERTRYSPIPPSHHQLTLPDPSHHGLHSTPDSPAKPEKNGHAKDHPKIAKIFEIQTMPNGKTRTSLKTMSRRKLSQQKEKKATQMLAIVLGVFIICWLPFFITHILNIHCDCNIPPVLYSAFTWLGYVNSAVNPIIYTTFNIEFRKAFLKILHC
Beta-2 adrenergic receptor (Homo sapiens), sequence (P07550 whole entry, looked up): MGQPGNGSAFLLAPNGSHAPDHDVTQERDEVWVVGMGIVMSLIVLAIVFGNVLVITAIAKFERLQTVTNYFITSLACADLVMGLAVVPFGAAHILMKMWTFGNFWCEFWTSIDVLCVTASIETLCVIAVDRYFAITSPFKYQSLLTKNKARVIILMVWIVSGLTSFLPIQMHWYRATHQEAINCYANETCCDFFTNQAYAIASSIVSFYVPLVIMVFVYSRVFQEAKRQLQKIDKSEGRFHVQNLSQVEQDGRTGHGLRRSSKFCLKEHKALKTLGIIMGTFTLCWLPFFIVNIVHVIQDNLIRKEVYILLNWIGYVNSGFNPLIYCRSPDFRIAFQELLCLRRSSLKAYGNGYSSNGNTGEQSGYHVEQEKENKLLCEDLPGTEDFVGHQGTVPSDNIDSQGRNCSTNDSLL
Muscarinic acetylcholine receptor M1 (Homo sapiens), sequence (P11229 whole entry, looked up): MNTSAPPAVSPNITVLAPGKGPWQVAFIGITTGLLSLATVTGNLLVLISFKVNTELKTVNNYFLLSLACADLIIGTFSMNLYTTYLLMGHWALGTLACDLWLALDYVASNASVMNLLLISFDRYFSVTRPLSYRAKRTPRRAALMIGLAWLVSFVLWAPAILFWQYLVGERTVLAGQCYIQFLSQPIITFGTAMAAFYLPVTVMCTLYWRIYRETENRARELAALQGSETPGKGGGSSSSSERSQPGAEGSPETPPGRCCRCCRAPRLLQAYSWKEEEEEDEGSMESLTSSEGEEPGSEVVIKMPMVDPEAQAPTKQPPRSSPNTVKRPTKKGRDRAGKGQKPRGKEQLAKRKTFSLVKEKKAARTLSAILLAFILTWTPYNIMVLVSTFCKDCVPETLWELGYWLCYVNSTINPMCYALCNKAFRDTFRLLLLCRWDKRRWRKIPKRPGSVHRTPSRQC
Gonadotropin-releasing hormone receptor (Homo sapiens), sequence (P30968 whole entry, looked up): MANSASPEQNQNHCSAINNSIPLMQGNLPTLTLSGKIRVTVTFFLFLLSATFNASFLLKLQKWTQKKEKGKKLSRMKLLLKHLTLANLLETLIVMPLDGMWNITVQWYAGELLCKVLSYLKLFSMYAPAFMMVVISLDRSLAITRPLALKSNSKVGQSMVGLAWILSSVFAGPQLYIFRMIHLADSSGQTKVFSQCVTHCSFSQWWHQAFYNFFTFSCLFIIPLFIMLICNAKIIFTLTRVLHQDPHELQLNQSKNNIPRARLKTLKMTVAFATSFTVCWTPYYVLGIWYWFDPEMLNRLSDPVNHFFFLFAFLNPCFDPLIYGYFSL

For the molecule `NC(N)=NN=C(/C=C/c1ccc([N+](=O)[O-])o1)/C=C/c1ccc([N+](=O)[O-])o1`, the Potency is 6.68 µM (active) in [1], 17.8 µM (active) in assay [6] and 29.8 µM (active) in assay [11]. Moreover, the Potency entry in [2], in assay [3], in assay [4], in [5], in assay [7] and in [8] was “inactive” each time. Besides, the Potency entry in assay [9], in [10], in assay [12], in assay [13] and in assay [14] was “inactive” each time.

On to `COCCOc1cc2cc(C(=O)NC3CCN(C(C)C)CC3)n(CC(=O)Nc3ccc(Cl)cn3)c2cn1`, for which the Potency entry in assay [1], in assay [2], in assay [3], in [15], in [16] and in assay [5] was “inactive” throughout. Moreover, the Potency result in assay [6], in [17], in [7], in assay [8], in assay [9] and in [18] was “inactive” each time. Further, the Potency result in assay [12] was “inactive”.

As for `CCc1oc2ccccc2c1C(=O)c1cc(Br)c(O)c(Br)c1`, the Potency entry in [1], in [2], in [3], in assay [4], in [5] and in [6] was “inactive” throughout. Further, the Potency entry in assay [18], in assay [11], in assay [12], in assay [13] and in assay [14] was “inactive” each time.

`CCCCCCOc1ccc(O)cc1`: the Potency in assay [1] is 21.7 µM (active); in [14] it was 48.6 µM (active). Further, the Potency result in [2], in assay [3], in assay [4], in [16], in [7] and in assay [10] was “inactive” each time. In addition, the Potency result in assay [12] and in assay [13] was “inactive” in each case.

Regarding `CSC(=O)c1cccc2nnsc12`, the Potency entry in [1], in [2], in assay [3], in assay [4], in assay [5] and in assay [17] was “inactive” throughout. Further, the Potency entry in [7], in assay [8], in [9], in assay [10], in assay [18] and in assay [12] was “inactive” in each case. Further, the Potency result in [14] is “inactive”.

Consider `Oc1ccc(Cl)cc1C1CCCC1`, for which the Potency result in [1], in assay [2], in [3], in [19], in [15] and in [17] was “inactive” in each case. Also, the Potency entry in assay [7], in assay [10], in [12] and in [13] was “inactive” throughout. The values for the Potency in assay [16] and in assay [14] were 36.3 µM (active) and 61.1 µM (active), respectively.

Consider `COC(=O)C1=C(C)NC(COC(N)=O)=C(C(=O)OC(C)C)C1c1cccc(Cl)c1Cl` (stereo not given), for which the Potency result in [1], in [2], in assay [3], in [16], in [5] and in assay [6] was “inactive” each time. For the same molecule, the Potency result in assay [7], in assay [8], in assay [9], in assay [10], in assay [11] and in [12] was “inactive” throughout. Further, the Potency entry in assay [13] and in [14] was “inactive” each time. In addition, the Potency in assay [15] is 19.9 µM (active).

Consider `C=CC(C)(CCC=C(C)C)OC(=O)/C=C/c1ccccc1` (stereo not given), for which the Potency in assay [1] is 68.6 µM (active). The Potency result in [2], in assay [3], in assay [4], in assay [6], in [17] and in assay [7] was “inactive” each time. Moreover, the Potency entry in assay [8], in assay [9], in [10], in [18], in assay [11] and in assay [12] was “inactive” each time. Also, the Potency entry in [13] and in [14] was “inactive” each time.

Regarding `O=C(/C=C/c1ccc(O)c(O)c1)O[C@@H](C(=O)O)[C@@H](OC(=O)/C=C/c1ccc(O)c(O)c1)C(=O)O`, the Potency entry in assay [1], in assay [2], in [3], in assay [19], in assay [15] and in [5] was “inactive” throughout. In addition, the Potency result in [6], in assay [8], in assay [9], in [10], in [18] and in [12] was “inactive” throughout.
